# High-throughput results: PubChem BioAssay, National Center for Advancing Translational Sciences (NCATS)
# KB-3-1 tox: KB-3-1 parental cell cytotoxicity; KB-3-1 viability, CellTiter-Glo ATP luminescence, 72 h; Potency, µM (top dose mostly 46.1 µM), hits mostly cytotoxic; 400,000 tested, 1.4% active; also: % is scaled to controls: 0 for no effect and ±100 for the full control effect; nearly all actives have a fitted effect of over 60% in size
#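 KB-3-1 parental drug-naive adenocarcinoma cells in DMEM/10% FBS, incubated 72 h at 37 C with pin-transferred compounds across a concentration series. Viability by CellTiter-Glo luminescence; concentration-response curves fitted after normalization.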
# HT1080 IDH1KD tx: toxicity to HT-1080 IDH1 knockdown cells (counter line); HT-1080 IDH1 knockdown viability, ATP luminescence, 48 h; Potency, µM (titrated, usually from 46.1 µM), for inactives: at the top dose activity, negative = toxicity, actives largely listed as cytotoxic; 360,000 tested, 2% active; AID 686971;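 also: 0% = DMSO wells and -100% = cell-free medium wells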
#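 IDH1KD HT-1080 cells, 750/well, RPMI + 5% FBS; compound pinned after 2 h settling; 48 h, 37 °C; CellTiter-Glo luminescence; % activity normalised to DMSO and no-cell wells; curves fitted, classed by r2 and efficacy.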
# MCF10A rereplic: DNA re-replication induction in MCF 10a cells; Potency, µM (titrated, usually from 46.1 µM), for inactives: at the highest dose activity, positive = re-replication, actives largely listed as activators; AID 624296; 350,000 tested, 2.9% active; MCF 10A DNA re-replication, Hoechst nuclear intensity, 48 h; also: % of control where 0% means no effect; nearly all actives have a fitted effect of over 50% in size
# SW480 rereplic: induces DNA re-replication in SW480 colon adenocarcinoma cells. Potency, µM (highest dose often 46.1 µM), for inactives: at the top dose re-replication activation, actives largely listed as activators. SW480 DNA re-replication, Hoechst DNA content imaging, 48 h. 340,000 tested, 1.8% active; also: % of control where 0% means no effect; nearly all actives have a fitted effect of over 55% in size
#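 Hoechst fluorescence of nuclei (405 nm excitation, 500-530 nm emission) measured by plate-scanning imager after 48 hr compound exposure at 37 C; re-replication scored as increased number of nuclei with elevated intensity.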
# KB-V1 cytotox: KB-V1 MDR subline cytotoxicity; KB-V1 MDR cells viability, CellTiter-Glo, 72 h; Potency, µM (series often up to 46.1 µM), most hits filed as cytotoxic; 400,000 tested, 3.4% active; also: % is scaled to controls: 0 for no effect and ±100 for the full control effect; nearly all actives have a fitted effect of over 60% in size
#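 Compound-treated KB-V1 multidrug-resistant cells, 72 h, 37 degrees C; viability by CellTiter-Glo. Fitted qHTS curves give the values.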
# HT1080NT lethal: kills 2HG-producing HT-1080-NT fibrosarcoma cells | Potency, µM (doses to about 46.1 µM), for inactives: at the highest dose activity, negative = less viability, actives largely listed as cytotoxic | AID 686970 | 360,000 tested, 1.6% active | HT-1080-NT fibrosarcoma viability, CellTiter-Glo ATP luminescence, 48 h;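 also: NT is the 2HG producing partner of a matched IDH1 knockdown line; 0% = DMSO-treated cells and -100% = media-only wells without cells; nearly all actives have a fitted effect of over 55% in size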
#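 Read-out is CellTiter-Glo luminescence after 10 minutes at room temperature, following 48 hours' compound treatment of HT-1080-NT cells (750 cells/well, RPMI, 5% FBS, 37 degrees C).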
# Active calls of the source: *; i = inactive; ? = inconclusive; / = not tested or not shown. Rows were chosen to be rich in hits. Some 8% of all compounds tested hit in one or more screens of this group. Calls follow the shape of the dose curve; as a rule, active = well fitted curve in the direction sought with a large enough effect; inconclusive = small, poorly fitted or top-dose-only effect, or another doubt; inactive = no such curve, though single readings can be large; an effect the other way counts as inactive or inconclusive. Potency is read from the fitted curve at half-maximal effect.
SMILES,KB-3-1 tox,HT1080 IDH1KD tx,MCF10A rereplic,SW480 rereplic,KB-V1 cytotox,HT1080NT lethal
CCCCCOC(=O)c1[nH]c2c(c1C)C(=O)C(C(=O)OC)C(C)C2 (configuration not stated),?,-15%,21µM*,?,18µM*,-19%
CC(=O)c1c(C)[nH]c(C(=O)OCC(=O)NCc2cccs2)c1C,?,-27%,7%,-6%,13µM*,-5%
C=CCSc1nccc(-c2nn(-c3ccc(C)cc3)ccc2=O)n1,6.5µM*,?,8.2µM*,?,3.7µM*,?
COc1ccc(N2C(=O)C(CC(=O)O)S/C2=N\N=C\c2cccs2)cc1 (configuration not stated),i,18%,3%,-4%,i,18%
COc1ccc(N2CCN(c3c(S(=O)(=O)c4ccccc4)cnc4ccc(OC)cc34)CC2)cc1,i,3%,2%,-1%,i,-4%
CCN(CC)CCCNC(=O)Cn1ccc2ccccc2c1=O,i,7%,0%,-1%,i,15%
C[C@@H]1C(=O)O[C@H]2[C@H]1CC[C@@]1(C)C(=O)C=C[C@@](C)(O)[C@H]21,i,7%,4%,0%,i,-1%
CCOc1ccc2[nH]c(=O)c(CN(Cc3cccs3)Cc3nnnn3C(C)(C)C)cc2c1,i,?,0%,29%,21µM*,?
CCOC(=O)c1c(-c2ccc(C)cc2)csc1NC(=O)/C(C#N)=C/c1ccc(O)c(OC)c1,i,-2%,21µM*,?,i,-1%
C=CCSc1nnc(NC(=O)CSc2nc(CCC)cc(=O)[nH]2)s1,?,-19%,-3%,0%,21µM*,-28%
CC(=O)N(CCC(c1ccccc1)c1ccco1)Cc1cccs1 (configuration not stated),?,?,14%,-5%,21µM*,-5%
O=c1c2ccccc2sn1-c1ccc(Cl)cc1Cl,?,?,/,/,15µM*,-21%
O=C(Nc1ccc(-n2nncc2-c2ccco2)cc1)c1ccc(F)cc1,i,-16%,26%,?,16µM*,-10%
O=C(C1=C(O)C(=O)N(Cc2ccco2)C1c1ccccc1F)c1cccs1 (configuration not stated),i,12%,-9%,76%,i,13%
CC1(C)CC(=O)C(C(O)c2cccc([N+](=O)[O-])c2)C(C)(C)N1 (configuration not stated),i,1%,2%,1%,i,7%
NC(=O)c1ccc(NC(=O)Cc2cccs2)cc1,i,13%,5%,-8%,?,5%
CCOC(=O)Cc1cnc(NC(=O)CSc2nc3ncnc(N)c3[nH]2)s1,i,-7%,0.65µM*,?,?,-5%
CC1(C(=O)NCc2ccccc2Br)CCN1Cc1ccc(-c2ccccc2)o1 (configuration not stated),5.2µM*,?,/,/,21µM*,?
CN(CC(=O)NC(=O)NCc1ccccc1)CC(=O)Nc1ccc(Cl)c(C(F)(F)F)c1,?,?,?,-46%,?,18µM*
Cc1ccc(Cn2ccc(C3CC3)n2)cc1,i,3%,0%,-5%,?,6%
O=C(NCC(c1cccs1)N1CCOCC1)c1ccccc1NS(=O)(=O)c1ccc(Cl)cc1 (configuration not stated),?,-30%,?,0%,12µM*,?
COc1cc2nc3n(c(=O)c2cc1OC)-c1cc2ccccc2cc1C(=O)NC3CC(C)C (configuration not stated),18µM*,?,/,/,?,-15%
COc1ccc2nc(C)cc(SCC(=O)N/N=C/c3c(OC)ccc4ccccc34)c2c1,?,16%,-8%,-6%,i,10%
COc1ccc(OC)c(CCNC(=O)c2cc3cccc4c3n2CCS4)c1,i,/,/,/,i,/
O=C(CN1CCN(c2ccc(Cl)cc2[N+](=O)[O-])CC1)N1CCOCC1,i,5%,?,-4%,i,12%
SMILES,KB-3-1 tox,HT1080 IDH1KD tx,MCF10A rereplic,SW480 rereplic,KB-V1 cytotox,HT1080NT lethal
C/C(=N\NC(=O)c1nnn(-c2nonc2N)c1CN(C)c1ccccc1)c1ccc(O)cc1,i,-15%,-20%,-13%,i,-15%
O=[N+]([O-])c1ccc(-c2nc(C(Cl)Cl)c3ccccc3n2)cc1,13µM*,11%,?,?,i,-4%
COC(=O)c1c(-c2ccccc2)csc1N1C(=O)Nc2ccccc2N1O,i,-2%,-7%,0%,?,-4%
CCOC(=O)C1=C(O)c2ccccc2C(=O)/C1=C\c1ccc(CC)cc1,12µM*,8.9µM*,8.2µM*,6.5µM*,?,11µM*
Cc1ccc(S(=O)(=O)N2C[C@H]3[C@H]4C(=O)N(c5ccccc5)C(=O)[C@H]4C[C@H](OC(=O)Nc4cccs4)[C@@]3(O)C2)cc1,i,5%,/,/,i,2%
COc1cc(/C=N/Nc2ncnc3sc4c(c23)CCC4)ccc1O,?,?,?,23µM*,i,-23%
CCOC(=O)C(=O)NNc1cccc(C)c1C,i,-4%,8.2µM*,-78%,i,-3%
CCCN1CCN(CCCNC(=O)CN2C(=O)C(CC)Oc3ccccc32)CC1 (configuration not stated),i,12%,0%,?,i,5%
CCC(OC(=O)C(CC(C)C)NC(=O)c1ccccc1)C(=O)Nc1nnc(C)s1 (configuration not stated),i,0%,70%,?,i,18%
CCOC(=O)C(C)/C(C)=N/NC(=O)CCC(=O)Nc1cc(C)ccc1C (configuration not stated),i,2%,1%,-3%,i,14%
Cn1c(=O)c2[nH]c(Br)nc2n(C)c1=O,/,/,-3%,0%,/,/
COc1ccc(Sc2nc(-c3ccccn3)ncc2OC)cc1,i,?,?,9.2µM*,?,?
Cc1cc(NC(=O)CSc2nc3c(cc2C#N)CCC3)no1,i,-8%,?,15µM*,i,7%
CCOC(=O)C1=C(C)NC(=O)NC1c1cn(-c2ccccc2)nc1-c1ccc(OC(C)C)cc1 (configuration not stated),i,/,/,/,i,/
